The values below come from PubChem BioAssay.

Experiment [1] is described as follows: growth inhibition of DIPG glioma cells, dose response, cell-based, SU-DIPG-XIII, MIPE5.0, CellTiter-Glo, qHTS (AID 1347064; cut-off not given, nearly all actives have AC50 up to about 23 µM;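 as to AC50: cells exposed to compound for 48 hours before the viability read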). Particulars: SU-DIPG-XIII viability, CellTiter-Glo ATP luminescence. For orientation: Cellular ATP, detected with luciferase, serves as a proxy for viable cell number.
Experiment [2] concerns the target L-lactate dehydrogenase (Plasmodium falciparum (isolate CDC / Honduras)) (UniProt Q27743). Nature of the experiment: PfLDH activity inhibition – cell lysate, 3D7 strain, counter-screen for P. falciparum growth inhibition project (AID 2304).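 Also: 0% = vehicle and 100% = reference inhibitor.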 Particulars: P. falciparum 3D7 crude extract, LDH APAD/NBT absorbance; at 2 µM; stronger effect = higher value.
Experiment [3] can be described thus: inhibition of 3D7 malaria parasite growth – strain 3D7 (AID 2306).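 Also: 0% = DMSO wells and 100% = chloroquine plus artemisinin control wells.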 Particulars: P. falciparum 3D7 erythrocytic growth, LDH absorbance, 72 h; at 2 µM; stronger effect = higher value.
Experiment [4] is described as follows: protection against mutant huntingtin cytotoxicity, PC12 cells, LDH release (AID 1610). To be noted: PC12 mutant huntingtin toxicity, final LDH at 4 uM, stronger effect = lower value.

Inconclusive results are not listed. Active and inactive are the calls of the source. Unless noted, no rule for the calls is given here.

Sequence of L-lactate dehydrogenase (Plasmodium falciparum (isolate CDC / Honduras)) (Q27743 whole entry, looked up): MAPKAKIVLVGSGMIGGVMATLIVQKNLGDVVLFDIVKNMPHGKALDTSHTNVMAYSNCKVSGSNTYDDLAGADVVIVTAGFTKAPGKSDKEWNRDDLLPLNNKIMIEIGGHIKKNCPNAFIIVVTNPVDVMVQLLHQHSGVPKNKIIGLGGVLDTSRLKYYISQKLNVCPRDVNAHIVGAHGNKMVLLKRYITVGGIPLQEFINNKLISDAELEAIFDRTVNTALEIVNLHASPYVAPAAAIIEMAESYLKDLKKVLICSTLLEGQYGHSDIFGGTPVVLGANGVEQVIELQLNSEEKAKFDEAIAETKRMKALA

Consider `COc1cccc2c1C(=O)c1c(O)c3c(c(O)c1C2=O)C[C@@](O)(C(=O)CO)CC3OC1CC(N2CCOC(OC)C2)C(O)C(C)O1` (some centres undefined), for which, in experiment [1], the AC50 (in general, the midpoint of the concentration-response curve, whichever way the signal moves) was 7.42 nM (active).

Consider `O=C1CC[C@@]2(O)[C@H]3Cc4ccc(O)c5c4[C@@]2(CCN3CC2CC2)[C@H]1O5`, for which the result in experiment [1] was inactive.

In the case of `C=C[C@H]1CN2CC[C@H]1C[C@@H]2[C@@H](O)c1ccnc2ccccc12`, the inhibition (as a rule, how much of the control response was suppressed) in experiment [2] is 3% (inactive). The growth inhibition in experiment [3] was 101% (active).

As for `C=C[C@H]1CN2CC[C@H]1C[C@H]2[C@H](O)c1ccnc2ccccc12`, the inhibition in experiment [2] is 2% (inactive). Also, the growth inhibition in experiment [3] was 100% (active).

As to `CC[C@H]1CN2CC[C@H]1C[C@@H]2[C@@H](O)c1ccnc2ccc(OC)cc12`, in experiment [2], the inhibition is 1% (inactive). For the same compound, in experiment [3], the growth inhibition is 100% (active).

Regarding `O=c1c2ccccc2[se]n1-c1ccccc1`, in experiment [4], the normalised LDH release was found to be 0.64.
